Changes are numbered by the printed parent chain.
biological target: T1, SALL4 ZFC4 WT (HT-SELEX) (Mus musculus, UniProt Q8BX22 870-940); test: HT-SELEX; high values mean tight binding; details: protein: recombinant; vector His6-GST; dsDNA, one strand shown
T1 sequence: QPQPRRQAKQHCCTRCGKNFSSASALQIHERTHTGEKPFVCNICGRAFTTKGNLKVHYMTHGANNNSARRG
How it was run: (§1)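 DNA from a random library (1.5 µg in the first cycle, 200 ng afterwards) was incubated with purified recombinant mouse SALL4 zinc finger cluster 4, residues 870–940 (1 µg), for 10 min at room temperature in 100 µl buffer: 10 mM Tris–HCl pH 7.5, 50 mM NaCl, poly(dI-dC), DTT. Bound complexes were pulled down on Ni2+ beads, washed and PCR-amplified, and the selection was repeated for up to 6 cycles in triplicate. MiSeq reads were scanned for 6-mers, and binding signal is each canonical k-mer's read fraction as fold change over the initial random library.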

| Sequence | binding signal |
| --- | --- |
| CTCATA | 1.52 ± 0.0984 fold-change vs cycle 0 |
| ACATGA | 1.38 ± 0.0574 fold-change vs cycle 0 |
| ACTATA | 2.18 ± 0.121 fold-change vs cycle 0 |
| CGTACA | 0.639 ± 0.0345 fold-change vs cycle 0 |
| TAGTCA | 1.26 ± 0.0279 fold-change vs cycle 0 |
| GTGTCA | 0.688 ± 0.0282 fold-change vs cycle 0 |
| AAAAAT | 3.83 ± 0.465 fold-change vs cycle 0 |
| ACGGTG | 0.355 ± 0.0186 fold-change vs cycle 0 |
| CTCAGA | 0.791 ± 0.0265 fold-change vs cycle 0 |
| CGATAG | 0.68 ± 0.0214 fold-change vs cycle 0 |
| ACACAA | 1.07 ± 0.0495 fold-change vs cycle 0 |
| CTATGA | 1.49 ± 0.114 fold-change vs cycle 0 |
| GATTGA | 1.34 ± 0.0367 fold-change vs cycle 0 |
| ATGACC | 0.806 ± 0.0726 fold-change vs cycle 0 |
| AATAGG | 1.27 ± 0.0647 fold-change vs cycle 0 |
| TACACA | 1.21 ± 0.07 fold-change vs cycle 0 |
| ATGTGC | 0.53 ± 0.0281 fold-change vs cycle 0 |
| CACTCG | 0.397 ± 0.0122 fold-change vs cycle 0 |
| ACGCAA | 0.452 ± 0.0105 fold-change vs cycle 0 |
| GTCTTA | 1.27 ± 0.0474 fold-change vs cycle 0 |

| Sequence | binding signal |
| --- | --- |
| CCACTC | 0.468 ± 0.0131 fold-change vs cycle 0 |
| ACAGTA | 1.35 ± 0.0516 fold-change vs cycle 0 |
| GGCATA | 0.502 ± 0.0157 fold-change vs cycle 0 |
| AGGACG | 0.361 ± 0.014 fold-change vs cycle 0 |
| AAATGC | 0.879 ± 0.0146 fold-change vs cycle 0 |
| AGAACT | 1.36 ± 0.0489 fold-change vs cycle 0 |
| CAATGA | 1.32 ± 0.056 fold-change vs cycle 0 |
| ACCAAG | 0.816 ± 0.0198 fold-change vs cycle 0 |
| AGCTAC | 0.674 ± 0.0463 fold-change vs cycle 0 |
| GCGTTA | 0.54 ± 0.0741 fold-change vs cycle 0 |
| CGAATC | 0.662 ± 0.00887 fold-change vs cycle 0 |
| GGGTAA | 0.818 ± 0.0379 fold-change vs cycle 0 |
| ATATGG | 1.44 ± 0.131 fold-change vs cycle 0 |
| ACCAGA | 0.795 ± 0.0237 fold-change vs cycle 0 |
| CACACA | 0.666 ± 0.03 fold-change vs cycle 0 |
| ATATAC | 2.19 ± 0.164 fold-change vs cycle 0 |
| CATCAG | 0.861 ± 0.0198 fold-change vs cycle 0 |
| CAGTTA | 1.43 ± 0.0431 fold-change vs cycle 0 |
| AGTAGA | 1.33 ± 0.0604 fold-change vs cycle 0 |
| AACGTC | 0.624 ± 0.0116 fold-change vs cycle 0 |

biological target: T2, SALL4 ZFC4 R900W (HT-SELEX) (Mus musculus, UniProt Q8BX22 870-940, R900W); test: HT-SELEX; high values mean tight binding; details: protein: recombinant; vector His6-GST; dsDNA, one strand shown
T2 sequence: T1 sequence with R31W
How it was run: as §1

| Sequence | binding signal |
| --- | --- |
| CTCATA | 1.48 ± 0.0543 fold-change vs cycle 0 |
| ACATGA | 1.49 ± 0.0283 fold-change vs cycle 0 |
| ACTATA | 1.98 ± 0.101 fold-change vs cycle 0 |
| CGTACA | 0.729 ± 0.0226 fold-change vs cycle 0 |
| TAGTCA | 1.4 ± 0.0422 fold-change vs cycle 0 |
| GTGTCA | 0.805 ± 0.0104 fold-change vs cycle 0 |
| AAAAAT | 2.16 ± 0.197 fold-change vs cycle 0 |
| ACGGTG | 0.414 ± 0.0142 fold-change vs cycle 0 |
| CTCAGA | 0.909 ± 0.0246 fold-change vs cycle 0 |
| CGATAG | 0.774 ± 0.0246 fold-change vs cycle 0 |
| ACACAA | 1.2 ± 0.0676 fold-change vs cycle 0 |
| CTATGA | 1.43 ± 0.0544 fold-change vs cycle 0 |
| GATTGA | 1.46 ± 0.0217 fold-change vs cycle 0 |
| ATGACC | 0.891 ± 0.0488 fold-change vs cycle 0 |
| AATAGG | 1.39 ± 0.0729 fold-change vs cycle 0 |
| TACACA | 1.3 ± 0.0721 fold-change vs cycle 0 |
| ATGTGC | 0.588 ± 0.00704 fold-change vs cycle 0 |
| CACTCG | 0.459 ± 0.00566 fold-change vs cycle 0 |
| ACGCAA | 0.521 ± 0.02 fold-change vs cycle 0 |
| GTCTTA | 1.39 ± 0.0618 fold-change vs cycle 0 |

| Sequence | binding signal |
| --- | --- |
| CCACTC | 0.5154 ± 0.00212 fold-change vs cycle 0 |
| ACAGTA | 1.47 ± 0.111 fold-change vs cycle 0 |
| GGCATA | 0.562 ± 0.025 fold-change vs cycle 0 |
| AGGACG | 0.462 ± 0.00636 fold-change vs cycle 0 |
| AAATGC | 0.918 ± 0.025 fold-change vs cycle 0 |
| AGAACT | 1.545 ± 0.00829 fold-change vs cycle 0 |
| CAATGA | 1.47 ± 0.0677 fold-change vs cycle 0 |
| ACCAAG | 0.935 ± 0.0459 fold-change vs cycle 0 |
| AGCTAC | 0.7802 ± 0.0018 fold-change vs cycle 0 |
| GCGTTA | 0.582 ± 0.053 fold-change vs cycle 0 |
| CGAATC | 0.742 ± 0.0291 fold-change vs cycle 0 |
| GGGTAA | 0.955 ± 0.0325 fold-change vs cycle 0 |
| ATATGG | 1.33 ± 0.0761 fold-change vs cycle 0 |
| ACCAGA | 0.921 ± 0.0435 fold-change vs cycle 0 |
| CACACA | 0.777 ± 0.0199 fold-change vs cycle 0 |
| ATATAC | 1.98 ± 0.103 fold-change vs cycle 0 |
| CATCAG | 0.967 ± 0.0193 fold-change vs cycle 0 |
| CAGTTA | 1.46 ± 0.0224 fold-change vs cycle 0 |
| AGTAGA | 1.54 ± 0.0844 fold-change vs cycle 0 |
| AACGTC | 0.722 ± 0.0138 fold-change vs cycle 0 |

biological target: T3, SALL4 ZFC4 G921D (HT-SELEX) (Mus musculus, UniProt Q8BX22 870-940, G921D); test: HT-SELEX; high values mean tight binding; details: protein: recombinant; vector His6-GST; dsDNA, one strand shown
T3 sequence: T1 sequence with G52D
How it was run: as §1

| Sequence | binding signal |
| --- | --- |
| CTCATA | 1.41 ± 0.106 fold-change vs cycle 0 |
| ACATGA | 1.4 ± 0.088 fold-change vs cycle 0 |
| ACTATA | 1.76 ± 0.177 fold-change vs cycle 0 |
| CGTACA | 0.802 ± 0.0376 fold-change vs cycle 0 |
| TAGTCA | 1.34 ± 0.0704 fold-change vs cycle 0 |
| GTGTCA | 0.881 ± 0.0197 fold-change vs cycle 0 |
| AAAAAT | 1.9 ± 0.223 fold-change vs cycle 0 |
| ACGGTG | 0.528 ± 0.0554 fold-change vs cycle 0 |
| CTCAGA | 0.948 ± 0.031 fold-change vs cycle 0 |
| CGATAG | 0.851 ± 0.0176 fold-change vs cycle 0 |
| ACACAA | 1.19 ± 0.0605 fold-change vs cycle 0 |
| CTATGA | 1.42 ± 0.104 fold-change vs cycle 0 |
| GATTGA | 1.43 ± 0.0387 fold-change vs cycle 0 |
| ATGACC | 0.947 ± 0.065 fold-change vs cycle 0 |
| AATAGG | 1.32 ± 0.0667 fold-change vs cycle 0 |
| TACACA | 1.29 ± 0.0617 fold-change vs cycle 0 |
| ATGTGC | 0.719 ± 0.0265 fold-change vs cycle 0 |
| CACTCG | 0.562 ± 0.0414 fold-change vs cycle 0 |
| ACGCAA | 0.635 ± 0.0427 fold-change vs cycle 0 |
| GTCTTA | 1.35 ± 0.0901 fold-change vs cycle 0 |

| Sequence | binding signal |
| --- | --- |
| CCACTC | 0.62 ± 0.0734 fold-change vs cycle 0 |
| ACAGTA | 1.37 ± 0.127 fold-change vs cycle 0 |
| GGCATA | 0.668 ± 0.0401 fold-change vs cycle 0 |
| AGGACG | 0.558 ± 0.0296 fold-change vs cycle 0 |
| AAATGC | 0.969 ± 0.0401 fold-change vs cycle 0 |
| AGAACT | 1.43 ± 0.129 fold-change vs cycle 0 |
| CAATGA | 1.4 ± 0.0741 fold-change vs cycle 0 |
| ACCAAG | 0.983 ± 0.0112 fold-change vs cycle 0 |
| AGCTAC | 0.874 ± 0.026 fold-change vs cycle 0 |
| GCGTTA | 0.668 ± 0.0435 fold-change vs cycle 0 |
| CGAATC | 0.827 ± 0.0621 fold-change vs cycle 0 |
| GGGTAA | 0.918 ± 0.0131 fold-change vs cycle 0 |
| ATATGG | 1.28 ± 0.0676 fold-change vs cycle 0 |
| ACCAGA | 0.947 ± 0.0126 fold-change vs cycle 0 |
| CACACA | 0.826 ± 0.0389 fold-change vs cycle 0 |
| ATATAC | 1.78 ± 0.131 fold-change vs cycle 0 |
| CATCAG | 0.996 ± 0.0231 fold-change vs cycle 0 |
| CAGTTA | 1.36 ± 0.0634 fold-change vs cycle 0 |
| AGTAGA | 1.41 ± 0.124 fold-change vs cycle 0 |
| AACGTC | 0.813 ± 0.0314 fold-change vs cycle 0 |

Reference: publication PMC9838217, “Structure of SALL4 zinc finger domain reveals link between AT-rich DNA binding and Okihiro syndrome”
